Data on 112 molecules can be found in PubChem BioAssay AID686978 (National Center for Advancing Translational Sciences (NCATS), 2013).

About 64,000 (15%) of roughly 420,000 compounds were called active. Inconclusive results (about 27%) are left out. The call rests on the fitted dose curve; in most records, active means well fitted inhibition curve with a large enough effect; inconclusive means small, poorly fitted or top-dose-only effect; inactive means flat fitted curve, though single readings scatter. These entries were drawn from the full list. Where a call stands in place of a potency, no number is given.
Potency means the concentration at half of the fitted maximal effect.

The experiment can be described thus: qHTS for Inhibitors of human tyrosyl-DNA phosphodiesterase 1 (TDP1): qHTS in cells in absence of CPT. Further: nearly all actives have a fitted effect of over 55% in size. As to conditions: DT40 Tdp1-/- hTDP1 cells, no CPT, ATP luminescence, 48 h; activity change, negative = growth inhibition: at 46.2 µM (top of the series). A digest of the protocol: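 Compound effects on proliferation are scored in DT40 Tdp1-/-;hTDP1 cells in the absence of CPT. ATP levels (CellTiter-Glo luminescence) are recorded after a ≥48 hr, 37 °C incubation.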
In the case of `Cc1ccccc1NC(=O)c1cc(S(=O)(=O)Nc2cccc(C(=O)O)c2)ccc1Cl`, the Potency result was “inactive”.

In the case of `COc1ccc(NC(=O)N(C)C[C@H]2Oc3ncc(C#C[C@@H](C)O)cc3C(=O)N([C@H](C)CO)C[C@H]2C)cc1`, the Potency entry was “inactive”.

Turning to `Cc1cc(OC(C)C(=O)NC2CC(C)(C)NC(C)(C)C2)c2c(C)cc(=O)oc2c1` (configuration not stated), the Potency result was “inactive”.

On to `COc1ccccc1CC(=O)Nc1ccc([N+](=O)[O-])cc1OC`, for which the Potency result is “inactive”.

Consider `Cc1ccc(C(=O)NCC(=O)O)cc1S(=O)(=O)N1CCCCC1`, for which the Potency entry is “inactive”.

As to `O=[N+]([O-])c1cc(Br)c(O)c(/C=N/Nc2nc3ccccc3s2)c1`, the Potency was 18.4 µM (active).

On to `Cc1ccc(C)c(N2CCN(S(=O)(=O)c3c(C)[nH]c(C)c3C(=O)N3CCCC3)CC2)c1`, for which the Potency was 23.1 µM (active).

Turning to `CC(C)CC(=O)N1CCC(O)(CS(=O)(=O)Cc2ccccc2)CC1`, the Potency result was “inactive”.

For the molecule `CCC1CCCCN1S(=O)(=O)Cc1ccccc1Cl` (configuration not stated), the Potency result was “inactive”.

On to `CCOC(=O)C1CCCN(C(=O)c2ccc(N(C)C)cc2)CC1` (configuration not stated), for which the Potency entry is “inactive”.

As for `COc1ccc(S(=O)(=O)Nc2ccc3c(c2)OCO3)cc1Cl`, the Potency entry is “inactive”.

In the case of `C=CCn1c(=S)[nH]c2nc3c(cc2c1=O)COC(C)(C)C3`, the Potency result is “inactive”.

Regarding `CCc1nnc(NC(=O)CSc2nc(SC)ns2)s1`, the Potency result is “inactive”.

Consider `O=C(O)CCCC(=O)Nc1ccc(Oc2cccc(C(F)(F)F)c2)nc1`, for which the Potency entry is “inactive”.

On to `CC1(C)Cc2ccccc2-c2[nH]c(=S)[nH]c(=O)c21`, for which the Potency entry is “inactive”.

`Cc1cccc(Cn2c(SCCO)nc3c2c(=O)n(C)c(=O)n3C)c1`: the Potency is 14.6 µM (active).

`O=c1c(Cl)c(NC2CC2)cnn1-c1ccccc1`: the Potency result was “inactive”.

Regarding `COc1ccc(-c2nc3ccccc3c(=O)n2CCc2ccc(O)cc2)cc1`, the Potency is 9.2 µM (active).

As to `Cc1ccc2cc(CN(c3ccc(C)c(C)c3)S(C)(=O)=O)c(=O)[nH]c2c1`, the Potency entry is “inactive”.

For `Cc1ccc(CC2C(=O)N(c3ccc(F)cc3)C(=O)C2C)cc1` (configuration not stated), the Potency result is “inactive”.

In the case of `CCCCN1C(=O)/C(=C/C=C2/C=Cc3ccccc3N2CC)SC1=S`, the Potency was 8.2 µM (active).

For `COc1cccc(C(=O)NC2(C(F)(F)F)C(=O)Nc3c2c(=O)[nH]c(=O)n3-c2ccc(C)cc2)c1` (configuration not stated), the Potency is 23.1 µM (active).

`COC(=O)C(C)Oc1ccc2c(c1)O/C(=C\c1cccc(Br)c1)C2=O` (configuration not stated): the Potency entry was “inactive”.

For the molecule `CCC(=O)c1ccc(N2CCN(C(=O)c3cc([N+](=O)[O-])ccc3F)CC2)c(F)c1`, the Potency is 16.4 µM (active).

On to `O=C(Nc1ccc(OCC(=O)N2CCOCC2)cc1)c1cc(F)c(F)cc1Cl`, for which the Potency result was “inactive”.

Take `Cc1cccc(CN2CCN(C3CN(Cc4cn(Cc5cc(C)cc(C)c5)nn4)S(=O)(=O)C3)CC2)c1` (configuration not stated): the Potency was 16.4 µM (active).

Turning to `OC(CNCC1CCCO1)Cn1c2ccc(Br)cc2c2cc(Br)ccc21` (configuration not stated), the Potency was 18.4 µM (active).

In the case of `Cc1occc1C(=O)N1CCCc2ccccc21`, the Potency result was “inactive”.

For `CCc1nccn1S(=O)(=O)c1cccc([N+](=O)[O-])c1`, the Potency entry was “inactive”.

For the molecule `COc1ccc(/C=N\NC(=O)c2sc(N)nc2C)cc1OC`, the Potency entry was “inactive”.

For `COc1ccc2[nH]cc(CCNc3nc(-c4cccc(NS(C)(=O)=O)c4)nc4ccccc34)c2c1`, the Potency is 13 µM (active).

As to `Cc1cc(N)n2nc(-c3ccc(C(C)(C)C)cc3)cc2n1`, the Potency is 25.9 µM (active).

On to `Cc1cc(C)nc(/N=C2\NC(=O)CC(C(=O)O)N2c2ccc(Cl)cc2Cl)n1` (configuration not stated), for which the Potency result was “inactive”.

In the case of `N#C/C=C1\Sc2ccccc2C(=O)N1CC(=O)N1CCN(S(=O)(=O)c2ccccc2)CC1`, the Potency result is “inactive”.

Turning to `CCc1ccc[n+](-c2nc([O-])sc2C=O)c1`, the Potency result was “inactive”.

For the molecule `COCC(=O)Nc1cc(C(=O)OC)cc(C(=O)OC)c1`, the Potency result is “inactive”.

Take `COc1ccc(CCn2ccc(O)c(Cc3ccc(Cl)cc3Cl)c2=O)cc1OC`: the Potency result is “inactive”.

Turning to `CC(C)COc1ccc(C(=O)OCC(=O)NCCC2=CCCCC2)cc1`, the Potency entry is “inactive”.

Consider `CCOC(=O)C(C)n1cnc2c(nnn2-c2ccc(F)cc2)c1=O` (configuration not stated), for which the Potency entry was “inactive”.

With `CC(=O)Nc1ccccc1C(=O)C(=O)Nc1ccc(F)cc1`, the Potency result is “inactive”.

For the molecule `Cc1ccccc1CNC(=O)C(=O)NCC(c1cccs1)S(=O)(=O)c1cccs1` (configuration not stated), the Potency was 14.6 µM (active).

As to `COc1ccc2c(c1)c1nc3n(c(=O)c1n2CC(=O)Nc1ccccc1)CCS3`, the Potency result is “inactive”.

For `CC(=O)c1ccc(N2C(=NC(=O)C(C)C)SC3CS(=O)(=O)CC32)cc1` (configuration not stated), the Potency entry was “inactive”.

Regarding `COc1cc(OC)c(C2=NOC(C(=O)Nc3c(C)n(C)n(-c4ccccc4)c3=O)C2)cc1Cl` (configuration not stated), the Potency entry is “inactive”.

For `O=C(c1ccco1)N1CCC2(CC1)CN(c1ncccn1)C2`, the Potency result is “inactive”.

Consider `COc1ccc(-c2nc3n(c(=O)c2C#N)CCS3)c(OC)c1`, for which the Potency entry is “inactive”.

For `Cc1cccc(N)c1SC1CCCCC1O` (configuration not stated), the Potency result was “inactive”.

`CC1(c2ccccc2)NC(=O)N(CC(=O)Nc2cc(Cl)ccc2N2CCOCC2)C1=O` (configuration not stated): the Potency result is “inactive”.

Consider `O=C(NC1CCCCC1)n1c(=O)oc2cc(S(=O)(=O)N3CCCCC3)ccc21`, for which the Potency result was “inactive”.

Regarding `CCCN(c1ccc(C(C)C)cc1)S(=O)(=O)c1c(C)[nH]c(=O)[nH]c1=O`, the Potency entry was “inactive”.

With `CCOC(=O)C1CCN(S(=O)(=O)c2ccc3c(c2)N(C)C(=O)CC(=O)N3C)CC1`, the Potency result is “inactive”.

For the molecule `O=S(=O)(c1cccc(C(F)(F)F)c1)N1c2ccccc2-n2cccc2C1c1cccnc1` (configuration not stated), the Potency is 18.4 µM (active).

As to `COCCNC(=O)c1ccc(S(=O)(=O)c2ccc(Cl)cc2)c(NC(C)=O)c1`, the Potency result was “inactive”.

With `CC1CCC(NC(=O)CN(C)S(=O)(=O)c2ccc3c(c2)c(=O)n(C)c(=O)n3C)CC1` (configuration not stated), the Potency entry is “inactive”.

On to `COc1cc(C(=O)OC(C)C(=O)NCC2CCCCC2)cc(NC(=O)c2ccco2)c1OC` (configuration not stated), for which the Potency was 20.6 µM (active).

On to `CC(OC(=O)c1cc2ccccc2o1)C(=O)Nc1ccc(N2CCOCC2)cc1` (configuration not stated), for which the Potency result was “inactive”.

In the case of `CC(C)c1ccc(C(=O)NCCCc2ccccc2)cc1`, the Potency result is “inactive”.

In the case of `Cc1ccccc1NCC(=O)N/N=C\c1ccc([N+](=O)[O-])s1`, the Potency is 9.2 µM (active).

`Cc1nnc(SCC(=O)NCc2cccs2)[nH]c1=O`: the Potency result was “inactive”.

Turning to `O=C(Nc1ccc(Cl)cc1)c1ccsn1`, the Potency result is “inactive”.

`COc1ccccc1C(=O)N1C(CC(=O)Nc2ccccc2C)C(=O)NC2CCCCC21` (configuration not stated): the Potency result was “inactive”.

Consider `COc1ccc(C2CC(c3ccccc3)=NN2C(=O)CSc2nccc(=O)[nH]2)cc1` (configuration not stated), for which the Potency entry is “inactive”.

For the molecule `COCCCNC(=O)COc1cc(C)c(Cl)c(C)c1`, the Potency entry is “inactive”.

`CC1CCCCC1NC(=O)Cn1c(=O)cnc2ccccc21` (configuration not stated): the Potency entry was “inactive”.

Consider `COc1ccc(CC(NC(C)=O)C(=O)NC2CCN(C(=O)c3ccc(OC)c(OC)c3)CC2)cc1OC` (configuration not stated), for which the Potency result was “inactive”.

Take `COCC(=O)Nc1ccc(Br)cc1`: the Potency entry is “inactive”.

In the case of `O=C(c1ccco1)N1CCN(CC(=O)N(C2CCCCC2)C2CCS(=O)(=O)C2)CC1` (configuration not stated), the Potency result is “inactive”.

In the case of `CN(CC#CCC(c1ccccc1)c1ccccc1)C(C)(C)C`, the Potency is 17.8 µM (active).

`O=C(OCC(=O)N1CCOCC1)c1ccc(N2CCOCC2)c([N+](=O)[O-])c1`: the Potency entry is “inactive”.

Turning to `COc1ccc(S(=O)(=O)N2CCN(CC(=O)N3CCOCC3)CC2)cc1OC`, the Potency result is “inactive”.

With `CCCCNC(=O)C[C@@H]1C[C@@]2(C(=O)OCC)CCC=C2N(Cc2ccco2)C1=O`, the Potency entry is “inactive”.

In the case of `COc1cc(Br)cc(/C=N/c2ncn[nH]2)c1O`, the Potency result was “inactive”.

For the molecule `COc1ccc2[nH]c(=O)c(C3c4cc(OC)c(OC)cc4CCN3C(=O)c3ccco3)cc2c1` (configuration not stated), the Potency result was “inactive”.

In the case of `CCOc1ccc(CCNC(=O)CN2C(=O)NC3(CCc4ccccc43)C2=O)cc1OCC` (configuration not stated), the Potency entry is “inactive”.

As to `O=C(COC(=O)CSc1ccccc1)Nc1ccc(F)cc1F`, the Potency entry is “inactive”.

Turning to `Cc1ccc(OCCCC(=O)Nc2ccc(N3CCOCC3)cc2)cc1`, the Potency result was “inactive”.

As to `COC(=O)C1=C(C)Nc2ncnn2C1c1cccnc1` (configuration not stated), the Potency entry was “inactive”.

Consider `CCOC(=O)c1c(NC(=O)CSc2nnc(CNc3ccc(C)cc3C)o2)sc(C)c1C`, for which the Potency entry was “inactive”.

For `CCc1ccc2c(c1)C1(NN=C(c3ccccc3)S1)C(=O)N2` (configuration not stated), the Potency is 2.31 µM (active).

On to `c1ccc(Nc2n[nH]nc2-c2ccccc2)cc1`, for which the Potency entry is “inactive”.

Regarding `Cc1cccc(N2C(=O)SC(N(CC(=O)O)c3cccc(C)c3)C2=O)c1` (configuration not stated), the Potency result is “inactive”.

`CCCOn1c(-n2nc(C)cc2C)nc2ccccc2c1=O`: the Potency result was “inactive”.

`O=C(CN1CCN(S(=O)(=O)c2ccc(Cl)s2)CC1)N1CCCCC1`: the Potency entry is “inactive”.

On to `Brc1cnc(N2CCCC2)nc1N1CCCCC1`, for which the Potency entry is “inactive”.

Regarding `COC(=O)C1=C(C)N(c2ccc(C)cc2)/C(=C/c2ccc(O)cc2)C1=O`, the Potency was 20.6 µM (active).

`CCCCC(=O)Nc1c2c(nn1-c1ccc([N+](=O)[O-])cc1)CS(=O)(=O)C2`: the Potency result was “inactive”.

In the case of `COc1cccc(/C=N\Nc2nncc(-c3ccccc3)n2)c1`, the Potency entry was “inactive”.

Consider `Cc1ccc(S(=O)(=O)CCC(=O)Nc2nnc(CC(C)C)s2)cc1`, for which the Potency is 16.4 µM (active).

Turning to `Cc1ccc(NC(=O)OCCNC(=O)c2ccncc2)cc1`, the Potency result is “inactive”.

Regarding `CCC(C)N(C(=O)CSc1nnnn1-c1ccccc1OC)C1CCS(=O)(=O)C1` (configuration not stated), the Potency entry was “inactive”.

As for `CC(C=Cc1ccccc1)=NNS(=O)(=O)c1ccc([N+](=O)[O-])cc1`, the Potency result is “inactive”.

For `CC(C)OC(=O)c1cc(NC(=O)C2C3CCC(O3)C2C(=O)O)cc(C(=O)OC(C)C)c1` (configuration not stated), the Potency result was “inactive”.

Regarding `Cc1cc(O)c(NC(=O)c2ccc(C)c([N+](=O)[O-])c2)cc1C`, the Potency result is “inactive”.

Take `CC(=O)Nc1ccc(NC(=O)[C@@H](NC(=O)c2cccc(C)c2)C(C)C)cc1`: the Potency result is “inactive”.

On to `Cc1ccc(S(=O)(=O)N(C)CC(=O)OCC(=O)Nc2ccccc2)cc1`, for which the Potency entry is “inactive”.

As to `Cc1nn(Cc2ccccc2)c(C)c1CNC(=O)c1ccc(F)c(S(=O)(=O)N2CCOCC2)c1`, the Potency result was “inactive”.

Consider `CC1=NN(c2cccc(Cl)c2)C(=O)C12CC(C)=C(C)CS2` (configuration not stated), for which the Potency entry was “inactive”.

In the case of `O=c1c2ccccc2nc2n1C(CSCc1cccc(C(F)(F)F)c1)CS2` (configuration not stated), the Potency is 3.66 µM (active).

With `Clc1ccc(Nc2ccc3ccccc3n2)cc1`, the Potency entry is “inactive”.

Turning to `O=C(Nc1ccccc1Cl)Nc1cccc2cccnc12`, the Potency entry is “inactive”.

As for `COc1cc(NS(=O)(=O)c2ccc(NC(=O)c3ccc([N+](=O)[O-])cc3)cc2)ncn1`, the Potency entry is “inactive”.

For the molecule `CCCCCc1ccc(-c2ccc(OCC)cc2)nc1`, the Potency result was “inactive”.

With `Cc1ccc2c(c1)N(CC(=O)NCCCN1CCCCC1)C(=O)c1cccnc1O2`, the Potency result was “inactive”.

Consider `O=c1c2cc3c(=O)n(CC4CCCO4)c(=O)c3cc2c(=O)n1CC1CCCO1` (configuration not stated), for which the Potency entry is “inactive”.

Take `Cn1c(SCc2nc3ccccc3s2)nnc1-c1ccc2c(c1)OCO2`: the Potency result was “inactive”.

For the molecule `CC(=O)N1CCc2c(sc(NC(=O)CCS(=O)(=O)c3ccccc3)c2C#N)C1`, the Potency is 14.6 µM (active).

In the case of `CCc1nc2sc3c(Cl)ncnc3c2c2c1CCCC2`, the Potency entry was “inactive”.

`COc1ccccc1OCC(=O)Nc1nnc2n1CCS2`: the Potency entry is “inactive”.

`Cc1cccc(C)c1NC(=O)CS(=O)CC(=O)N1CCN(c2ccccc2)CC1` (configuration not stated): the Potency result was “inactive”.

In the case of `COc1ccc(Cl)cc1NS(=O)(=O)c1cccc(C(=O)NCC2CCCO2)c1` (configuration not stated), the Potency result is “inactive”.

As to `COc1cc(C=NNC(=O)c2cccnc2)ccc1OC(=O)c1ccccc1F`, the Potency result was “inactive”.

Take `CSc1ncccc1C(=O)Nc1nc2ccc(F)cc2s1`: the Potency entry was “inactive”.
